# Measurements from ChEMBL document CHEMBL5308504, “Tm Shift (DSF) assay results for EUbOPEN Chemogenomics Library” (2023).
# Several values for one entry are separate records, joined by “and”; a condition that tells them apart may be missing. Equal values may be shown once.
# Assays:
# Settings in all cases: Compound concentration 20.0 uM, Protein concentration 2.0 uM, Result type QC Liability
# [1] = target: Tyrosine-protein kinase ABL1 (Homo sapiens) (UniProt P00519)
# [2] = target: Cyclin-dependent kinase 2 (Homo sapiens) (UniProt P24941)
# [3] = target: Casein kinase I isoform delta (Homo sapiens) (UniProt P48730)
# Sequence of Casein kinase I isoform delta (Homo sapiens) (P48730 whole entry, looked up, canonical isoform): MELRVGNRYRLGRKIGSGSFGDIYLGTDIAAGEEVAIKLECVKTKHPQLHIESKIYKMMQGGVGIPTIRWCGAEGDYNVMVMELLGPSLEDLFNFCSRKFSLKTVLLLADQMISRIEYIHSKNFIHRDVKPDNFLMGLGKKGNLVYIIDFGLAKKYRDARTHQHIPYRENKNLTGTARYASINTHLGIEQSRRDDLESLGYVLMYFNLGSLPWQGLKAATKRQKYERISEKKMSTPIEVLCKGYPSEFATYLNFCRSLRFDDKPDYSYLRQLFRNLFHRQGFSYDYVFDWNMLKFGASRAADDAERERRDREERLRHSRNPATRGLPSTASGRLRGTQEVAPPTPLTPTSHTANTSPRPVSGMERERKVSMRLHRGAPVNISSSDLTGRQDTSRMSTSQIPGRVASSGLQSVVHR
# [4] = target: Glycogen synthase kinase-3 beta (Homo sapiens) (UniProt P49841)
# Sequence of Glycogen synthase kinase-3 beta (Homo sapiens) (P49841 whole entry, looked up): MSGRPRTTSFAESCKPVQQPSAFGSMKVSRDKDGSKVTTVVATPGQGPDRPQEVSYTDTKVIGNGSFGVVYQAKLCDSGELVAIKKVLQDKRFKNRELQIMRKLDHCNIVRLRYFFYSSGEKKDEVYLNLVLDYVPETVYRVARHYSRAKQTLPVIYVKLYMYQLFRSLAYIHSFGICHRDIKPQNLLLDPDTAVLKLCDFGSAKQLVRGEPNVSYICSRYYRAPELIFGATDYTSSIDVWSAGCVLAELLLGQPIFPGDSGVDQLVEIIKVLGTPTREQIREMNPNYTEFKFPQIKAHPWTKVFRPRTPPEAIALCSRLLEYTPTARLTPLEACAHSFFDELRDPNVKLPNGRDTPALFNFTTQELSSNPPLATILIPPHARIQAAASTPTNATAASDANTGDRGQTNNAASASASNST
# [5] = target: Mitogen-activated protein kinase 1 (Homo sapiens) (UniProt P28482)
# Sequence of Mitogen-activated protein kinase 1 (Homo sapiens) (P28482 whole entry): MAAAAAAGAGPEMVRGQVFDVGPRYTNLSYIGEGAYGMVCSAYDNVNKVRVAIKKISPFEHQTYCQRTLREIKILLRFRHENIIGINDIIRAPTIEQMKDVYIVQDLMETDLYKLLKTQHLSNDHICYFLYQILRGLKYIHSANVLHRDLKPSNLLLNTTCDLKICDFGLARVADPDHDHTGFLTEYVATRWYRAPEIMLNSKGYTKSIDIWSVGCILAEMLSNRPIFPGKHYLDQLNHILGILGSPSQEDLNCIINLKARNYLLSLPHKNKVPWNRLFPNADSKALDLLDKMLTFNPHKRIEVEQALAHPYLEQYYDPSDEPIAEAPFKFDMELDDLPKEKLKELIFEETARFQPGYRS
# [6] = target: T1, Aurora kinase A (Homo sapiens) (UniProt O14965)
# T1 sequence (whole entry): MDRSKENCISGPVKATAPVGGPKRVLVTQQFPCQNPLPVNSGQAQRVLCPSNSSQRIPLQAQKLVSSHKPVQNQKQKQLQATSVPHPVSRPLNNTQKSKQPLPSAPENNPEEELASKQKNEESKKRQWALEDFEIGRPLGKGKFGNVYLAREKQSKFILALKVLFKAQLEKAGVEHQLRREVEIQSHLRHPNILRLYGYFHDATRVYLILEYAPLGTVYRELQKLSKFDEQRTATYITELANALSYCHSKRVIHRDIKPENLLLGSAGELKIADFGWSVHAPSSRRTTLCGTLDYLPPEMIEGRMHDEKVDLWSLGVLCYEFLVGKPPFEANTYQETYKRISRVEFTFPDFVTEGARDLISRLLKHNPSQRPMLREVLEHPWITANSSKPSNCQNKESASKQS
# Sequence of Tyrosine-protein kinase ABL1 (Homo sapiens) (P00519 whole entry): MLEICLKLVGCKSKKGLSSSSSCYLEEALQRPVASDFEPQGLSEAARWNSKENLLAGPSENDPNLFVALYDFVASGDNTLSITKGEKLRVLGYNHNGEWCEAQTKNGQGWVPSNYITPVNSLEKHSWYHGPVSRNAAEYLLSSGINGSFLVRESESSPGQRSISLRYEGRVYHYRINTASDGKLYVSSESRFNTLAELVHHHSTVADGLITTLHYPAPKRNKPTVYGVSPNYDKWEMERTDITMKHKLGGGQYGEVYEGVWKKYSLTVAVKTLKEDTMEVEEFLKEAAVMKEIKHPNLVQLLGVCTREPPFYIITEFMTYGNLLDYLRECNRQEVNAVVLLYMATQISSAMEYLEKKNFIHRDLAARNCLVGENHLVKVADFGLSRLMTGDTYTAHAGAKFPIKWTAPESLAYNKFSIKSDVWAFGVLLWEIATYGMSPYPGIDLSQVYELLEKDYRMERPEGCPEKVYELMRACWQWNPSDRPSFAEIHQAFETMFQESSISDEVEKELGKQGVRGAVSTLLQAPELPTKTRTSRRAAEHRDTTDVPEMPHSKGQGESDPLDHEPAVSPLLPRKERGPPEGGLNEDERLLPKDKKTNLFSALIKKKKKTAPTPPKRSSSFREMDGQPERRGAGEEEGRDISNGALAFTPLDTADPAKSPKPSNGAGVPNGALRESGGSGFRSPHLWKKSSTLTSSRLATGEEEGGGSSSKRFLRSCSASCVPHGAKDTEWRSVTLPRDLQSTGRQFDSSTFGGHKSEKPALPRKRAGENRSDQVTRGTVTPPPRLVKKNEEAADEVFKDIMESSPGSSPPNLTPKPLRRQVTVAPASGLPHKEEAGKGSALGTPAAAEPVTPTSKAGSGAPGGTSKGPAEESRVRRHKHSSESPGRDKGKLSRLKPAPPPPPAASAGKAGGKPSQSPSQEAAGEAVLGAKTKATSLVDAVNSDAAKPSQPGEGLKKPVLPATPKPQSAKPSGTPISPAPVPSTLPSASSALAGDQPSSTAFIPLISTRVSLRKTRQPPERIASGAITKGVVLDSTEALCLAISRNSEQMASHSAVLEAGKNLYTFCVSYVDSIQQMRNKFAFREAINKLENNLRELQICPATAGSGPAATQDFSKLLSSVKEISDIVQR
Structure (SMILES),ΔTm [1],ΔTm [2],ΔTm [3],ΔTm [4],ΔTm [5],ΔTm [6]
COc1cc(-c2cn[nH]c2)ccc1C(=O)Nc1ccc2c(c1)CCNCC2,0.96 °C,0.47 °C,0.7 °C,-0.7 °C,0.38 °C,0.13 °C
COc1cc(N[C@@H]2CCCC[C@]2(O)C(F)(F)F)ccc1F,0.29 °C,0.72 °C,0.65 °C,-0.31 °C,0.4 °C,-1.49 °C
Cc1cccc(-c2[nH]c(CNc3ccccc3F)nc2-c2ccc3ncnn3c2)n1,3.23 °C,0.92 °C,1.1 °C,-0.02 °C,0.92 °C,0.8 °C
Cc1ccc(-n2nc(C(C)(C)C)cc2NC(=O)Nc2ccccc2F)cc1,1.53 °C,1.51 °C,2.52 °C,-0.41 °C,3.34 °C,-1.69 °C
O=C1Nc2ccc(I)cc2/C1=C/c1cc(Br)c(O)c(Br)c1,2.98 °C,0.35 °C,0.18 °C,-1.46 °C,0.48 °C,-0.27 °C
CC(C)(C)c1cc(NC(=O)c2csc(Nc3ccccn3)n2)no1,1.84 °C,0.49 °C,0.84 °C,0.22 °C,0.57 °C,1.27 °C
CCCc1c(OCCCOc2ccc(OCC(=O)O)cc2)ccc(C(C)=O)c1O,0.08 °C,-0.16 °C,1.18 °C,-0.07 °C,-0.16 °C,-1.56 °C
Cc1cc2c(ncn2C2(C)CN(C(=O)c3ccn(CC4CCN([C@H]5C=CCCCC5)CC4)c3)C2)c(N)n1,0.14 °C,1.09 °C,-0.14 °C,-0.26 °C,0.62 °C,-1 °C
COc1cc(C(=O)NC2CCN(C)CC2)ccc1Nc1ncc(C(F)(F)F)c(NCc2ccc(C)cc2N(C)S(C)(=O)=O)n1,0.73 °C,0.29 °C,1.1 °C,-0.29 °C,3.52 °C,5.17 °C
CNC(=O)c1ccc2c(c1)NC(=O)/C2=C(\Nc1ccc(CN2CCCCC2)cc1)c1ccccc1,7.98 °C,0.46 °C,0.03 °C,1.71 °C,0.02 °C,3.8 °C
CC(=O)N(CCN(C)C)c1ccc(N/C(=C2\C(=O)Nc3cc(Cl)ccc32)c2ccccc2)cn1,8.38 °C,3.16 °C,2.87 °C,11.3 °C,0.38 °C,7.54 °C
COc1cc(-c2cn(C)c(=O)c3cnccc23)c(OC)cc1CN(C)C,0.49 °C,0.53 °C,0.06 °C,0.1 °C,-0.12 °C,-0.18 °C
O=C(O)c1ccc(OCCCc2ccc(OCCCCOC3CCCCC3)cc2)c(C(=O)NC2CCCC(C(=O)O)C2)c1 (stereo not given),-0.97 °C,-0.34 °C,0.18 °C,-0.84 °C,-0.39 °C,-1.1 °C
CC[C@@H]1C(=O)N(C)c2cnc(Nc3ccc(C(=O)NC4CCN(C)CC4)cc3OC)nc2N1C1CCCC1,1.51 °C,0.58 °C,,0.02 °C,0.15 °C,-0.18 °C
O=c1[nH]c(CS[C@H]2CC[C@H](O)CC2)nc2cc(OCC3CC3)cc(F)c12,0.13 °C,0.95 °C,0.35 °C,0.78 °C,0.46 °C,-0.03 °C
O=C(O)c1ccnc(N2CC(O)(c3ccc(OCc4c(-c5c(Cl)cccc5Cl)noc4C4CC4)cc3Cl)C2)c1,0.22 °C,-0.27 °C,0.41 °C,-0.81 °C,-0.58 °C,-1.95 °C
CCn1ccc(Nc2ncc3c(n2)-c2c(nn(C)c2-c2ccc(-c4cnn(C)c4)cc2Cl)CC3)n1,3.73 °C,5.04 °C,2.25 °C,5.78 °C,0.81 °C,6.95 °C
Cc1ncsc1-c1ccc(CNC(=O)[C@@H]2C[C@@H](O)CN2C(=O)[C@@H](NC(=O)C2(F)CC2)C(C)(C)C)c(OCCOc2ccc(CN3CCN(c4cc(-c5ccccc5O)nnc4N)CC3)cc2)c1,0.25 °C,4.72 °C,2.6 °C,9.47 °C,-1.54 °C,3.64 °C
NS(=O)(=O)c1ccc(Nc2nc(OCC3CCCCC3)c3nc[nH]c3n2)cc1,5.71 °C,,0.51 °C,5.83 °C,2.65 °C,7.68 °C
COc1ccccc1S(=O)(=O)Nc1ccc2c(c1)CN(C)C(=O)N2,0.09 °C,1.13 °C,0.79 °C,-0.57 °C,0.21 °C,-0.1 °C
N=C(N)NCCC[C@@H](NC(=O)C(c1ccccc1)c1ccccc1)C(=O)NCc1ccc(CNC(N)=O)cc1,0.37 °C,0.62 °C,0.21 °C,-0.25 °C,0.26 °C,0.1 °C
Cc1ccc(-n2nc(C(C)(C)C)cc2NC(=O)Nc2ccc(OCCN3CCOCC3)c3ccccc23)cc1,,1.17 °C and 1.39 °C,3.31 °C and 1.35 °C,3.17 °C and 2.68 °C,0.43 °C and 1.14 °C,0.18 °C and 0.11 °C
CN(C1CCc2c(c3ccccc3n2CC(=O)O)C1)S(=O)(=O)c1ccc(F)cc1 (stereo not given),0.59 °C,0.46 °C,-0.23 °C,0 °C,-0.11 °C,0.35 °C
O=C(Nc1ccc(OC(F)(F)Cl)cc1)c1cnc(N2CC[C@@H](O)C2)c(-c2cc[nH]n2)c1,,1.08 °C,0.99 °C,0 °C,0.21 °C,0.17 °C
